Source: PubChem BioAssay (NCI)
Values joined by “and” are separate entries in the source; they are usually repeats but may differ in a detail not shown here. Identical values can stand only once. Compounds without any hit were thinned out: in the full panel of roughly 83,000, 20% have a hit.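 Interpretation: 100, growth as untreated; towards 0, rising growth inhibition; 0, no net growth; 0 to -100, cell death. Compounds scoring below 10 were considered active.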 Active and inactive are the calls of the source.

Legend:
Assay in all cases: NCI-60 one-dose screen, 48 h (100 = growth as untreated, 0 = no growth, -100 = all killed)
EKVX NSCLC = tested on: EKVX NSCLC
SN12C renal = tested on: SN12C renal
UO-31 renal = tested on: UO-31 renal
TK-10 renal = tested on: TK-10 renal
ACHN renal = tested on: ACHN renal
CAKI-1 renal = tested on: CAKI-1 renal
A498 renal = tested on: A498 renal
CCRF-CEM leukemia = tested on: CCRF-CEM leukemia
MOLT-4 leukemia = tested on: MOLT-4 leukemia
SR leukemia = tested on: SR leukemia
RPMI-8226 leukemia = tested on: RPMI-8226 leukemia
OVCAR-8 ovarian = details: 10 µM
OVCAR-5 ovarian = tested on: OVCAR-5 ovarian
SK-OV-3 ovarian = tested on: SK-OV-3 ovarian
IGROV1 ovarian = tested on: IGROV1 ovarian
OVCAR-3 ovarian = tested on: OVCAR-3 ovarian
HS 578T breast = tested on: HS 578T breast
NCI/ADR-RES ovarian = tested on: NCI/ADR-RES ovarian
OVCAR-4 ovarian = tested on: OVCAR-4 ovarian
T-47D breast = tested on: T-47D breast

Measured: growth

O=C1C(Cl)=C(Cl)C(Cl)(Cl)C(Cl)C1(Cl)Cl (stereo not drawn)
inactive: EKVX NSCLC; 10 µM 105% | SN12C renal; 10 µM 88.5% | UO-31 renal; 10 µM 84.5% | TK-10 renal; 10 µM 98.9% | ACHN renal; 10 µM 100% | CAKI-1 renal; 10 µM 99% | A498 renal; 10 µM 115% | CCRF-CEM leukemia; 10 µM 94.9% | MOLT-4 leukemia; 10 µM unless noted 94.8% | SR leukemia; 10 µM 90.2% | RPMI-8226 leukemia; 10 µM 98.1% | OVCAR-8 ovarian 106% | OVCAR-5 ovarian; 10 µM 102% | SK-OV-3 ovarian; 10 µM 103% | IGROV1 ovarian; 10 µM 90.9% | OVCAR-3 ovarian; 10 µM 112% | HS 578T breast; 10 µM 109% | NCI/ADR-RES ovarian; 10 µM 104%

S=P(N1CC1)(N1CC1)N1CC1
active: ACHN renal; 100 µM 8.37% | CAKI-1 renal; 100 µM 2.65%
inactive: EKVX NSCLC; 10 µM 107% and 90.2% | EKVX NSCLC; 100 µM 101% | SN12C renal; 10 µM 98.5% and 72.8% | SN12C renal; 100 µM 44.1% | UO-31 renal; 10 µM 71.9% and 83.7% | UO-31 renal; 100 µM 39.1% | TK-10 renal; 10 µM 115% and 111% | TK-10 renal; 100 µM 98.8% | ACHN renal; 10 µM 104% and 60.1% | CAKI-1 renal; 10 µM 91.6% and 47.4% | A498 renal; 10 µM 122% and 69.4% | A498 renal; 100 µM 67.8% | CCRF-CEM leukemia; 10 µM 107% and 106% | CCRF-CEM leukemia; 100 µM 21.4% | MOLT-4 leukemia; 10 µM 98.2% and 61.8% | MOLT-4 leukemia; 100 µM 22.6% | SR leukemia; 10 µM 35.4% | SR leukemia; 100 µM 22.6% | RPMI-8226 leukemia; 10 µM 99.2% and 136% | RPMI-8226 leukemia; 100 µM 51.4% | OVCAR-8 ovarian 110% and 80.7% | OVCAR-5 ovarian; 10 µM 108% and 77.1% | OVCAR-5 ovarian; 100 µM 64.7% | OVCAR-4 ovarian; 10 µM 116% and 90.4% | OVCAR-4 ovarian; 100 µM 87.9% | SK-OV-3 ovarian; 10 µM 110% and 108% | SK-OV-3 ovarian; 100 µM 67.2% | IGROV1 ovarian; 10 µM 101% and 78.2% | IGROV1 ovarian; 100 µM 70.7% | OVCAR-3 ovarian; 10 µM 118% and 106% | OVCAR-3 ovarian; 100 µM 69.8% | HS 578T breast; 10 µM 113% and 126% | HS 578T breast; 100 µM 66% | NCI/ADR-RES ovarian; 10 µM 107% and 88.6% | NCI/ADR-RES ovarian; 100 µM 40.3% | T-47D breast; 10 µM 103% and 98.1% | T-47D breast; 100 µM 53.7%

CCC(C)(c1ccc(O)c(C)c1)c1ccc(O)c(C)c1
inactive: EKVX NSCLC; 10 µM 82.5% | SN12C renal; 10 µM 84.9% | UO-31 renal; 10 µM 76% | TK-10 renal; 10 µM 249% | ACHN renal; 10 µM 98.8% | CAKI-1 renal; 10 µM 62.1% | A498 renal; 10 µM 110% | CCRF-CEM leukemia; 10 µM 89% | MOLT-4 leukemia; 10 µM unless noted 130% | SR leukemia; 10 µM 113% | RPMI-8226 leukemia; 10 µM 84.1% | OVCAR-8 ovarian 103% | OVCAR-5 ovarian; 10 µM 101% | OVCAR-4 ovarian; 10 µM 91.9% | SK-OV-3 ovarian; 10 µM 50.8% | IGROV1 ovarian; 10 µM 85.5% | OVCAR-3 ovarian; 10 µM 102% | HS 578T breast; 10 µM 95% | NCI/ADR-RES ovarian; 10 µM 103%

Cn1c2nc3ccccc3c-2nc2ccccc21
inactive: EKVX NSCLC; 10 µM 81.2% | SN12C renal; 10 µM 95% and 87.7% | UO-31 renal; 10 µM 71.9% and 48.3% | TK-10 renal; 10 µM 113% and 109% | ACHN renal; 10 µM 94.4% and 79.1% | CAKI-1 renal; 10 µM 73.9% and 93.6% | A498 renal; 10 µM 45.9% and 80.3% | MOLT-4 leukemia; 10 µM unless noted 97.9% and 96.7% | SR leukemia; 10 µM 83.5% and 91.1% | RPMI-8226 leukemia; 10 µM 94.9% and 96.8% | OVCAR-8 ovarian 93% and 88.6% | OVCAR-5 ovarian; 10 µM 103% and 86.9% | OVCAR-4 ovarian; 10 µM 89.5% and 80.5% | SK-OV-3 ovarian; 10 µM 91.2% and 90.8% | IGROV1 ovarian; 10 µM 79.8% and 61.6% | OVCAR-3 ovarian; 10 µM 99.2% and 93.3% | HS 578T breast; 10 µM 83.4% and 87.5% | NCI/ADR-RES ovarian; 10 µM 99.3% and 93.6%
95.8% (inactive) and -21.8% (active): CCRF-CEM leukemia; 10 µM

O=C1c2cccc3cc([N+](=O)[O-])cc(c23)C(=O)N1CCN1CCCC1
active: SN12C renal; 10 µM -18.2% | UO-31 renal; 10 µM -42.8% | TK-10 renal; 10 µM -11.3% | ACHN renal; 10 µM -57.9% | CAKI-1 renal; 10 µM -14% | A498 renal; 10 µM -64.4% | CCRF-CEM leukemia; 10 µM -5.62% | MOLT-4 leukemia; 10 µM unless noted -17.9% | SR leukemia; 10 µM -34.6% | RPMI-8226 leukemia; 10 µM -19.1% | OVCAR-8 ovarian 9.55% | OVCAR-5 ovarian; 10 µM -1.73% | OVCAR-4 ovarian; 10 µM 3.14% | SK-OV-3 ovarian; 10 µM -0.119% | IGROV1 ovarian; 10 µM -2.59% | OVCAR-3 ovarian; 10 µM -16.8% | HS 578T breast; 10 µM -25.4% | NCI/ADR-RES ovarian; 10 µM -2.54%
inactive: EKVX NSCLC; 10 µM 10.9%

O=C1C=CC(=O)N1c1ccc(N2C(=O)C=CC2=O)cc1
active: MOLT-4 leukemia; 10 µM unless noted -9.11% | SR leukemia; 10 µM 0.0539%
inactive: EKVX NSCLC; 10 µM 90.8% | SN12C renal; 10 µM 102% | UO-31 renal; 10 µM 76.7% | TK-10 renal; 10 µM 92% | ACHN renal; 10 µM 92.2% | CAKI-1 renal; 10 µM 69.9% | A498 renal; 10 µM 149% | CCRF-CEM leukemia; 10 µM 15.9% | RPMI-8226 leukemia; 10 µM 38.6% | OVCAR-8 ovarian 109% | OVCAR-5 ovarian; 10 µM 97.7% | OVCAR-4 ovarian; 10 µM 101% | SK-OV-3 ovarian; 10 µM 97.3% | IGROV1 ovarian; 10 µM 105% | OVCAR-3 ovarian; 10 µM 103% | HS 578T breast; 10 µM 128% | NCI/ADR-RES ovarian; 10 µM 102%
